In paper PMC7862700, “An all-to-all approach to the identification of sequence-specific readers for epigenetic DNA modifications on cytosine”:

What was measured:
Assay in all cases: DAPPL (digital affinity profiling via proximity ligation, sequencing); 10 mM Tris-HCl pH 7.5, 50 mM NaCl, 1 mM DTT, 4% glycerol, room temperature, 30 min; GST-TFs on glutathione beads, 16-mer random dsDNA library, 0.1% formaldehyde crosslink after washing; high values mean tight binding
Settings in all cases: protein: recombinant; tags: N-terminal GST; dsDNA, one strand shown
[1] = target: T1, FLI1 (Homo sapiens, UniProt Q01543 1-452)
T1 sequence: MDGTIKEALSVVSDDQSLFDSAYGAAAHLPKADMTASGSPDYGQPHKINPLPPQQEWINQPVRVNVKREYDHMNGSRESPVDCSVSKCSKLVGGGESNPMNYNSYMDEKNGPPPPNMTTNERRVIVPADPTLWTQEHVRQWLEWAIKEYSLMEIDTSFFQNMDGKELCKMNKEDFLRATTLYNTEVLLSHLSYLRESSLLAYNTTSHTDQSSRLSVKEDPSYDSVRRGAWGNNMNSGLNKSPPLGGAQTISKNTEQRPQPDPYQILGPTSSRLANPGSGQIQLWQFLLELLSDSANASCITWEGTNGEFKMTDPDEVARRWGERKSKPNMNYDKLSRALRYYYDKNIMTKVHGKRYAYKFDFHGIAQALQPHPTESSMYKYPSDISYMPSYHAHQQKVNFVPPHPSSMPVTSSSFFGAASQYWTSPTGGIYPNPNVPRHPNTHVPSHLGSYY
Method in brief: (§1)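 Binding signal is defined as a hexamer's read frequency for one factor over its frequency for the tag-only sample. To obtain reads, GST-fused human transcription factors were expressed in yeast, captured on glutathione beads, barcoded with DNA and pooled with that sample. Pools met 200 nmole of a 16-mer random double-stranded DNA library in Tris/NaCl/DTT/glycerol buffer for 30 min at room temperature before washing, 0.1% formaldehyde crosslinking, proximity ligation (BsaI/T4 ligase, 1 h, 37 °C), PCR and Illumina NextSeq500 sequencing.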

[2] = target: T2, ELK1 (Homo sapiens, UniProt P19419 1-428)
T2 sequence: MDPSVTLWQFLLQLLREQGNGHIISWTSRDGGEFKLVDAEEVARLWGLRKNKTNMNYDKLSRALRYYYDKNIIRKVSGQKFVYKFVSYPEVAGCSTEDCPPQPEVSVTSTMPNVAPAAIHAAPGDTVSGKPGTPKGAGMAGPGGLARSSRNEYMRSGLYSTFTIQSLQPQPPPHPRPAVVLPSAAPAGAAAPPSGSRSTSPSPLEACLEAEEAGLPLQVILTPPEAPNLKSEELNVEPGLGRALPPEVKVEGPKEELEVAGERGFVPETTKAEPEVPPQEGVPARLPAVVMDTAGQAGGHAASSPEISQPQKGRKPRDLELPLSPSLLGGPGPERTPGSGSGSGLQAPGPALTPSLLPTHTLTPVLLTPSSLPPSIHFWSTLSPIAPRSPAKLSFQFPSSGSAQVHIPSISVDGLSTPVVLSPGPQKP
Method in brief: as §1

[3] = target: T3, GABPA (Homo sapiens, UniProt Q06546 1-454)
T3 sequence: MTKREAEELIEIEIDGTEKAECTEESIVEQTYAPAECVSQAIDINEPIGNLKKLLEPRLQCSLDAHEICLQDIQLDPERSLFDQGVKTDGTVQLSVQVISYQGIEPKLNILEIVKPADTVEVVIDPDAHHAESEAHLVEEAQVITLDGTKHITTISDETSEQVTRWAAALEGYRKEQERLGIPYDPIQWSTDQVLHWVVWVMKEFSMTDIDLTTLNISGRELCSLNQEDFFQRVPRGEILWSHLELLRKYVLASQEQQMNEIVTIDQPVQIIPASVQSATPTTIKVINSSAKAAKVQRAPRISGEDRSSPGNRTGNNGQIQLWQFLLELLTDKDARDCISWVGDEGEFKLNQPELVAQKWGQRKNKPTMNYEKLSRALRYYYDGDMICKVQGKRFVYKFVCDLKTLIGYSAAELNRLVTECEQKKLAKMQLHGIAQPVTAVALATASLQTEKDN
Method in brief: as §1

[4] = target: T4, ERG (Homo sapiens, UniProt P11308 1-479)
T4 sequence: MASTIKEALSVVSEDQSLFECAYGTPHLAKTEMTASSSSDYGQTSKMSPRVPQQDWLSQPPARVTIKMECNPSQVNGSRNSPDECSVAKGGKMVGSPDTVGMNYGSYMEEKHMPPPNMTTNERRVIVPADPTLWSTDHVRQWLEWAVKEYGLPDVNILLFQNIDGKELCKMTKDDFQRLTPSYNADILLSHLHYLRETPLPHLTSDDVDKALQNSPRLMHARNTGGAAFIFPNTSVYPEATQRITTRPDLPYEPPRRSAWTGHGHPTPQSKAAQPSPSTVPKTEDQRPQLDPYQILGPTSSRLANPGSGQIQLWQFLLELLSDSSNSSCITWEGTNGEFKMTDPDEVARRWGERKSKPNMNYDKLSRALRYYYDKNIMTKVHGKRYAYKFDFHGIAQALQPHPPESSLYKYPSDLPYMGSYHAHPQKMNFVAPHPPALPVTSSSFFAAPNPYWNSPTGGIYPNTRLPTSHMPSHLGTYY
Method in brief: as §1

[5] = target: ELF1 (Homo sapiens, UniProt P32519 1-619)
Method in brief: as §1

[6] = target: T5, EHF (Homo sapiens, UniProt Q9NZC4 1-300)
T5 sequence: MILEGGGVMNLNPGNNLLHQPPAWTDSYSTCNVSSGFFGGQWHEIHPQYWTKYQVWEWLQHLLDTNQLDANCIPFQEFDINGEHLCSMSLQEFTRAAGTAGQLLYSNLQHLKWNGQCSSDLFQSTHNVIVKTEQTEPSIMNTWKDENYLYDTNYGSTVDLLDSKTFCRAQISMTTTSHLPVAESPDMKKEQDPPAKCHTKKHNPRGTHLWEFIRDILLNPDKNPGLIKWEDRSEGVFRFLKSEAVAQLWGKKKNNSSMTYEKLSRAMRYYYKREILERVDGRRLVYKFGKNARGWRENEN
Method in brief: as §1

[7] = target: SPI1 (Homo sapiens, UniProt P17947 1-270)
Method in brief: as §1

[8] = target: SPIB (Homo sapiens, UniProt Q01892 1-262)
Method in brief: as §1

[9] = target: T6, FEV (Homo sapiens, UniProt Q99581 1-238)
T6 sequence: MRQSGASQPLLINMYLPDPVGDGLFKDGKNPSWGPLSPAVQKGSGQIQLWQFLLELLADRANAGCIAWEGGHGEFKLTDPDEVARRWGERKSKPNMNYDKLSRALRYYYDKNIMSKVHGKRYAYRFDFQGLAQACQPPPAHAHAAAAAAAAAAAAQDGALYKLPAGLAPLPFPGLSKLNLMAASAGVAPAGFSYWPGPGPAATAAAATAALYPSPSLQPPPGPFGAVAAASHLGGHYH
Method in brief: as §1

[10] = target: ETV5 (Homo sapiens, UniProt P41161 1-510)
Method in brief: as §1

[11] = target: T7, SPIC (Homo sapiens, UniProt Q8N5J4 1-248)
T7 sequence: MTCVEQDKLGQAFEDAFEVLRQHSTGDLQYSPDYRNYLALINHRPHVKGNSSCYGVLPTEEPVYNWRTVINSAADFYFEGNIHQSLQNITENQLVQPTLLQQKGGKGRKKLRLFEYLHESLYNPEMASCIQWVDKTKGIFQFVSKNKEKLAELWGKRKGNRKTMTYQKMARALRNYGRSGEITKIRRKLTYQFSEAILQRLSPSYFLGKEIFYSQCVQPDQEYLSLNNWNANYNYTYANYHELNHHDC
Method in brief: as §1

[12] = target: ELF4 (Homo sapiens, UniProt Q99607 1-663)
Method in brief: as §1

[13] = target: T8, ELK4 (Homo sapiens, UniProt P28324-2 1-405)
T8 sequence: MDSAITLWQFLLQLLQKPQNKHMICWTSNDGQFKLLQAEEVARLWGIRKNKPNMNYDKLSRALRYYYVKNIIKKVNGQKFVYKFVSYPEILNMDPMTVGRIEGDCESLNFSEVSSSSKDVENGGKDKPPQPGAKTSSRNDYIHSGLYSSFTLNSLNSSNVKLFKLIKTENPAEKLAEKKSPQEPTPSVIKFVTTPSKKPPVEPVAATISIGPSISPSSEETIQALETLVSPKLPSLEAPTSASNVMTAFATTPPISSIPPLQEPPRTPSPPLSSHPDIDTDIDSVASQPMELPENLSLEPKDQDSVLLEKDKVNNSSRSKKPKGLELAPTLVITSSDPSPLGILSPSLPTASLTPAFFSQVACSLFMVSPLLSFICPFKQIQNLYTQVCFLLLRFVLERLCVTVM
Method in brief: as §1

[14] = target: T9, ETV2 (Homo sapiens, UniProt O00321 1-342)
T9 sequence: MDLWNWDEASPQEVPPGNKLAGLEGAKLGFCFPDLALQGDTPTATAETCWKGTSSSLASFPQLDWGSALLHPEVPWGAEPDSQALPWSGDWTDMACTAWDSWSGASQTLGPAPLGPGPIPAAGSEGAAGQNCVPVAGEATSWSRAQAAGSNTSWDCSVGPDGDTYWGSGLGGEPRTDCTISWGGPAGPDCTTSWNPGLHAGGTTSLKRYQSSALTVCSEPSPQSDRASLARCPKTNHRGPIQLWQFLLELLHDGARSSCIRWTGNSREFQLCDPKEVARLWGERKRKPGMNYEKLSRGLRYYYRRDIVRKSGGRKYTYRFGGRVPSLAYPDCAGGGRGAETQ
Method in brief: as §1

[15] = target: ETV1 (Homo sapiens, UniProt P50549 1-477)
Method in brief: as §1

[16] = target: T10, ELK3 (Homo sapiens, UniProt P41970 1-407)
T10 sequence: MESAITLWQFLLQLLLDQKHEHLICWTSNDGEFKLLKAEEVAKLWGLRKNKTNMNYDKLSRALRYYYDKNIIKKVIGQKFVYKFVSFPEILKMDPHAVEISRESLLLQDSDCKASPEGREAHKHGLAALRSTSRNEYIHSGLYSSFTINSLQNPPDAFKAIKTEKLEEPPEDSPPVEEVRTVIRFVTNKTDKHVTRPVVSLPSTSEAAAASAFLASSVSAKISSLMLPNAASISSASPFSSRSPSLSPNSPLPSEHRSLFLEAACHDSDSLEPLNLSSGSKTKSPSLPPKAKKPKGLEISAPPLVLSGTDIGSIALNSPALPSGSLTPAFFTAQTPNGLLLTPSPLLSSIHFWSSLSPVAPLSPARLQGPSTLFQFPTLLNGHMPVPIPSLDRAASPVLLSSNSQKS
Method in brief: as §1

[17] = target: T11, ELF3 (Homo sapiens, UniProt P78545 1-371)
T11 sequence: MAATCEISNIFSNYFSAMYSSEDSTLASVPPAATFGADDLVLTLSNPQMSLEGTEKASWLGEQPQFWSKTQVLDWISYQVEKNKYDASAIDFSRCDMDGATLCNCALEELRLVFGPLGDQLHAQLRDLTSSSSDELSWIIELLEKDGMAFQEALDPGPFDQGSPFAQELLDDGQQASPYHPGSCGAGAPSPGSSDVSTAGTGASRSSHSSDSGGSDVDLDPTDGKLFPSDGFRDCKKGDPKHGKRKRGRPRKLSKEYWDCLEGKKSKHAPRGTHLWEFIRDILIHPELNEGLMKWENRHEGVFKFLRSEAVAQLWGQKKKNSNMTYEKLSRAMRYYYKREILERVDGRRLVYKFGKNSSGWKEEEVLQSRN
Method in brief: as §1

Sequence of ELF1 (P32519 whole entry): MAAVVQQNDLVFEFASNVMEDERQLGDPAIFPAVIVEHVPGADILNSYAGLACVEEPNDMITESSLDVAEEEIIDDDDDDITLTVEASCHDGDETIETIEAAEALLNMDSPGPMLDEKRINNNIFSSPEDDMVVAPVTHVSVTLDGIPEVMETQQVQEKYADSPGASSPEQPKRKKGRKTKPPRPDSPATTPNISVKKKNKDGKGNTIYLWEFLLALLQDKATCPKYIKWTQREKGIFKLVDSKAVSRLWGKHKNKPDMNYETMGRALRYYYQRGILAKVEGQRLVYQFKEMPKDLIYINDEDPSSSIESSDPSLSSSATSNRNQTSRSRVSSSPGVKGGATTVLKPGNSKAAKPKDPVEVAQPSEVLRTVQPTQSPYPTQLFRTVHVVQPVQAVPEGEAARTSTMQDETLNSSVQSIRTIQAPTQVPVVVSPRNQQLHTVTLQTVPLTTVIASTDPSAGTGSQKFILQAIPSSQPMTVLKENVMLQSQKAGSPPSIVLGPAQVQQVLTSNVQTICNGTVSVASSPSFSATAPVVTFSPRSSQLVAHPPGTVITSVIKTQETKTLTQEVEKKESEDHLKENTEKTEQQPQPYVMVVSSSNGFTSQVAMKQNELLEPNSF
Sequence of ETV1 (P50549 whole entry): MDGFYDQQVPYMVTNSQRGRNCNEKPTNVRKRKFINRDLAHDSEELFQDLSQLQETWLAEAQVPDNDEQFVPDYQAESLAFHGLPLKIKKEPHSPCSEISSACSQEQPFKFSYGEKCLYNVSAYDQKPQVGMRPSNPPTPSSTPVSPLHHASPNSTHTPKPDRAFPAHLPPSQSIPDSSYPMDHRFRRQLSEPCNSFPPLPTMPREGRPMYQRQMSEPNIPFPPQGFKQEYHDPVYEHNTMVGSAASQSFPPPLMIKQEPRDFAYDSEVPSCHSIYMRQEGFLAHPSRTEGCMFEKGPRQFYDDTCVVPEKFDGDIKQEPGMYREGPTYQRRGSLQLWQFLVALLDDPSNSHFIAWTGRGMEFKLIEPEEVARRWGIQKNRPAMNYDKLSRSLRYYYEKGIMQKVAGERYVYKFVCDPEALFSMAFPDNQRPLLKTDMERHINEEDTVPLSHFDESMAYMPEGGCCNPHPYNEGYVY
Sequence of ETV5 (P41161 whole entry): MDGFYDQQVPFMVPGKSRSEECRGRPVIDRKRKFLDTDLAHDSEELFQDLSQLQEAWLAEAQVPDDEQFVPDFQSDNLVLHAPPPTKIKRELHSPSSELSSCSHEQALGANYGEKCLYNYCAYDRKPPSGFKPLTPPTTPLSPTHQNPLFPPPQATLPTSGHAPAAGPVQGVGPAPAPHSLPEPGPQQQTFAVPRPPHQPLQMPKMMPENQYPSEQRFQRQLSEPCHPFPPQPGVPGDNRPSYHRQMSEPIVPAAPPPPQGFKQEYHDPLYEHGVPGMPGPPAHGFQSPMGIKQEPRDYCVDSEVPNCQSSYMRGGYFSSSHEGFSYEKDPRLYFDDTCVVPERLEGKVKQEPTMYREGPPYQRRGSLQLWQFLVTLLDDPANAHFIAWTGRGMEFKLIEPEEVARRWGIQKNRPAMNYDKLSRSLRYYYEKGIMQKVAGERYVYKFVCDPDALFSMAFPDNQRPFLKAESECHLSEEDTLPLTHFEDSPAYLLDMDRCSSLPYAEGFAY
Sequence of SPIB (Q01892 whole entry): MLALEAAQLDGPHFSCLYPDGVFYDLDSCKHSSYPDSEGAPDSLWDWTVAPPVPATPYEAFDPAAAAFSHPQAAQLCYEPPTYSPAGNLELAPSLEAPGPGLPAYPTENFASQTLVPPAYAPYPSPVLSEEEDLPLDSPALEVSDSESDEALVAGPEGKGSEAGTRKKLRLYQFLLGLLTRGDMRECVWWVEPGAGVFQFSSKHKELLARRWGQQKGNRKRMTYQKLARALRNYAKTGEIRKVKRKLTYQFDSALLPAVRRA
Sequence of ELF4 (Q99607 whole entry): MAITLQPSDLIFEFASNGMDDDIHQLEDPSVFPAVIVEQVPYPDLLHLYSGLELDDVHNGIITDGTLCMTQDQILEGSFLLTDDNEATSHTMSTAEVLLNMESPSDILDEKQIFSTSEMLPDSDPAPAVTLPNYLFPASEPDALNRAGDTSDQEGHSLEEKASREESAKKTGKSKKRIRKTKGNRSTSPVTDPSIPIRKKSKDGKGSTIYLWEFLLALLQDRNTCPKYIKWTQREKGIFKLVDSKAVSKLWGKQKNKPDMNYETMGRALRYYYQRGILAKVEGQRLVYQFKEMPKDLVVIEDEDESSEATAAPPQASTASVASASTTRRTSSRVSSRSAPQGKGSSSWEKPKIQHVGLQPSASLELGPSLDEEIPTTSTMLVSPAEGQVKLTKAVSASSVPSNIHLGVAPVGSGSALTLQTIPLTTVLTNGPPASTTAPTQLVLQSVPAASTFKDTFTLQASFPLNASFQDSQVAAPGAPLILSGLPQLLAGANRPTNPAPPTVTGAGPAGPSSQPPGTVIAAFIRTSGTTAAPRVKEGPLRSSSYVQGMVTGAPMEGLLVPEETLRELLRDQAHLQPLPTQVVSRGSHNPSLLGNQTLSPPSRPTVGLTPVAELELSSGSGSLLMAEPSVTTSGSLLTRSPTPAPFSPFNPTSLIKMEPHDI

| Sequence | binding signal [1] | binding signal [2] | binding signal [3] | binding signal [4] | binding signal [5] | binding signal [6] | binding signal [7] | binding signal [8] | binding signal [9] | binding signal [10] | binding signal [11] | binding signal [12] | binding signal [13] | binding signal [14] | binding signal [15] | binding signal [16] | binding signal [17] |
| --- | --- | --- | --- | --- | --- | --- | --- | --- | --- | --- | --- | --- | --- | --- | --- | --- | --- |
| ACGGCC | 1.1 fold enrichment (6-mer frequency, TF over GST control) | 1.13 fold enrichment (6-mer frequency, TF over GST control) | 1.12 fold enrichment (6-mer frequency, TF over GST control) | 1.09 fold enrichment (6-mer frequency, TF over GST control) | 1.09 fold enrichment (6-mer frequency, TF over GST control) | 1.09 fold enrichment (6-mer frequency, TF over GST control) | 1.09 fold enrichment (6-mer frequency, TF over GST control) | 1.26 fold enrichment (6-mer frequency, TF over GST control) | 1.06 fold enrichment (6-mer frequency, TF over GST control) | 1.14 fold enrichment (6-mer frequency, TF over GST control) | 1.03 fold enrichment (6-mer frequency, TF over GST control) | 1.15 fold enrichment (6-mer frequency, TF over GST control) | 1.06 fold enrichment (6-mer frequency, TF over GST control) | 1.01 fold enrichment (6-mer frequency, TF over GST control) | 1.05 fold enrichment (6-mer frequency, TF over GST control) |  |  |
| ATGTCA | 1.14 fold enrichment (6-mer frequency, TF over GST control) | 1.1 fold enrichment (6-mer frequency, TF over GST control) | 1.14 fold enrichment (6-mer frequency, TF over GST control) | 1.17 fold enrichment (6-mer frequency, TF over GST control) | 1.16 fold enrichment (6-mer frequency, TF over GST control) | 1.15 fold enrichment (6-mer frequency, TF over GST control) | 1.08 fold enrichment (6-mer frequency, TF over GST control) | 1.19 fold enrichment (6-mer frequency, TF over GST control) | 1.03 fold enrichment (6-mer frequency, TF over GST control) | 1.08 fold enrichment (6-mer frequency, TF over GST control) | 1.21 fold enrichment (6-mer frequency, TF over GST control) | 1.19 fold enrichment (6-mer frequency, TF over GST control) | 1.14 fold enrichment (6-mer frequency, TF over GST control) |  | 1.11 fold enrichment (6-mer frequency, TF over GST control) | 1.02 fold enrichment (6-mer frequency, TF over GST control) | 1.28 fold enrichment (6-mer frequency, TF over GST control) |
